Laboratory results published in the supplement of paper PMC10849652.
The full data set covers some 8,800 targets. This sample favours those with a hit. About 0.5% of all pairs of compound and target were hits. A number with no mark means an inactive call.

Key:
Assay in all cases: log2 fold change, soluble protein after heating vs DMSO (PISA); higher = thermal stabilisation; K562 lysate, 10 uM; active = over 0.2 and 3.5 SD of the protein, either way, in both replicates (recomputed)
[1] = compound: CN1CC[C@H](c2c(O)cc(O)c3c(=O)cc(-c4ccccc4Cl)oc23)[C@H](O)C1 [alvocidib]
Procedure, shortened: (§1)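 Soluble protein was defined as the supernatant remaining after 21,000xg for 90 min, following pooling of heated aliquots and adjustment to 0.5% NP-40 at 4°C. Before that, crude K562 extract at 1 mg/mL protein in PBS pH 7.4 with 1 mM MgCl2 was treated with 10 μM compound for 30 min and heated for 3 min across 48°C-58°C. Quantification used TMTpro 16plex LC-MS/MS with channel sums equalised, and values are log-two fold changes in thermal stability relative to solvent controls from duplicates.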

[2] = compound: CN1CCc2c(c3ccccc3n2Cc2ccc(C(=O)NO)cc2)C1 [Tubastatin A]
Procedure, shortened: as §1

[3] = compound: CNC(=O)C1=CC=CC=C1NC2=NC(=NC=C2Cl)NC3=C(C=C(C=C3)N4CCOCC4)OC
Procedure, shortened: as §1

[4] = compound: CNC(=O)c1ccc(Nc2ncc(C(F)(F)F)c(NCc3nccnc3N(C)S(C)(=O)=O)n2)cc1 [defactinib]
Procedure, shortened: as §1

[5] = compound: CNc1nc(-c2ccc3c(N)n[nH]c3c2)cc(N2C[C@@H](C(=O)NC3CCCCC3)CC[C@H]2C)n1
Procedure, shortened: as §1

[6] = compound: COC(=O)N[C@@H](C)CNc1nccc(-c2cn(C(C)C)nc2-c2cc(Cl)cc(NS(C)(=O)=O)c2F)n1 [encorafenib]
Procedure, shortened: as §1

[7] = compound: COC(=O)[C@H](CCSC)NC(=O)C1=C(C=C(C=C1)NC[C@H](CS)N)C2=CC=CC=C2
Procedure, shortened: as §1

[8] = compound: COc1cc(Nc2ncc3c(n2)-c2ccc(Cl)cc2C(c2c(F)cccc2OC)=NC3)ccc1C(=O)O [alisertib]
Procedure, shortened: as §1

[9] = compound: COc1cc2nc(-c3cc(F)ccc3O)nc(N[C@@H]3CNC[C@H]3C(C)(C)O)c2cc1OC
Procedure, shortened: as §1

[10] = compound: COc1cc2ncnc(Nc3ccc(F)c(Cl)c3)c2cc1OCCCN1CCOCC1 [gefitinib]
Procedure, shortened: as §1

[11] = compound: CS(=O)(=O)CCNCc1ccc(-c2ccc3ncnc(Nc4ccc(OCc5cccc(F)c5)c(Cl)c4)c3c2)o1 [lapatinib]
Procedure, shortened: as §1

[12] = compound: CS(=O)(=O)N1CCN(Cc2cc3nc(-c4cccc5[nH]ncc45)nc(N4CCOCC4)c3s2)CC1 [pictilisib]
Procedure, shortened: as §1

[13] = compound: C[C@@H](Oc1cc(-c2cnn(C3CCNCC3)c2)cnc1N)c1c(Cl)ccc(F)c1Cl [crizotinib]
Procedure, shortened: as §1

[14] = compound: C[C@H](C1=CC=C(C=C1)C(=O)NC2=C3C=CNC3=NC=C2)N
Procedure, shortened: as §1

[15] = compound: C[C@H](Nc1ncnc2nc[nH]c12)c1cc2cccc(Cl)c2c(=O)n1-c1ccccc1 [duvelisib]
Procedure, shortened: as §1

[16] = compound: Cc1cc(Nc2cc(CN3CCOCC3)c3nc(C)c(Cc4ccc(Cl)cc4F)n3n2)n[nH]1 [gandotinib]
Procedure, shortened: as §1

[17] = compound: Cc1cc(Nc2cc(N3CCN(C)CC3)nc(Sc3ccc(NC(=O)C4CC4)cc3)n2)n[nH]1 [tozasertib]
Procedure, shortened: as §1

[18] = compound: Cc1ccc(-n2nc(C(C)(C)C)cc2NC(=O)Nc2ccc(OCCN3CCOCC3)c3ccccc23)cc1 [doramapimod]
Procedure, shortened: as §1

[19] = compound: Cc1ccc(NC(=O)c2ccc(CN3CC[C@H](N(C)C)C3)c(C(F)(F)F)c2)cc1Nc1nccc(-c2cncnc2)n1 [bafetinib]
Procedure, shortened: as §1

[20] = compound: Cc1cccc(CC(=O)N2CCc3c2ccc(-c2cn(C)c4ncnc(N)c24)c3F)n1
Procedure, shortened: as §1

UniProt O95857, sequence (O95857 whole entry, looked up): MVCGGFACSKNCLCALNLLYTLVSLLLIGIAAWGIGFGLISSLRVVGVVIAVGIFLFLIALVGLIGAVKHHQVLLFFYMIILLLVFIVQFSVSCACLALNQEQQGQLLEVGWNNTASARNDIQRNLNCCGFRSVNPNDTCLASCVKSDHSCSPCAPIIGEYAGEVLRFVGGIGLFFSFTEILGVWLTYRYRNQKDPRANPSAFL
UniProt Q12933, sequence (Q12933 whole entry, looked up): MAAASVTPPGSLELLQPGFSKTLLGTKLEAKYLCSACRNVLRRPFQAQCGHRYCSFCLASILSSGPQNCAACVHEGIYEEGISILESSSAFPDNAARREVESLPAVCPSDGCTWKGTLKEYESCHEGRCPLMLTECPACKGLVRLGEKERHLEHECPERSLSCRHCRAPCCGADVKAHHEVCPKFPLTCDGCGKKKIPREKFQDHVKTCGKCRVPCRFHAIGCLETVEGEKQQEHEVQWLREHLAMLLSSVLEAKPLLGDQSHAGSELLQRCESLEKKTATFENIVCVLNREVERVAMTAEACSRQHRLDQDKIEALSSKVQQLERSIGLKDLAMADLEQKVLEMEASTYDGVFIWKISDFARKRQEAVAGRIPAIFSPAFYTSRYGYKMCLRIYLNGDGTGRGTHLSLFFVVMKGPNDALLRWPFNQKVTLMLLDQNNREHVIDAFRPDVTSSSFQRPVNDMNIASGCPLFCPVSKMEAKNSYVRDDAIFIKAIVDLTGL
UniProt Q8IZ69, sequence (Q8IZ69 whole entry, looked up): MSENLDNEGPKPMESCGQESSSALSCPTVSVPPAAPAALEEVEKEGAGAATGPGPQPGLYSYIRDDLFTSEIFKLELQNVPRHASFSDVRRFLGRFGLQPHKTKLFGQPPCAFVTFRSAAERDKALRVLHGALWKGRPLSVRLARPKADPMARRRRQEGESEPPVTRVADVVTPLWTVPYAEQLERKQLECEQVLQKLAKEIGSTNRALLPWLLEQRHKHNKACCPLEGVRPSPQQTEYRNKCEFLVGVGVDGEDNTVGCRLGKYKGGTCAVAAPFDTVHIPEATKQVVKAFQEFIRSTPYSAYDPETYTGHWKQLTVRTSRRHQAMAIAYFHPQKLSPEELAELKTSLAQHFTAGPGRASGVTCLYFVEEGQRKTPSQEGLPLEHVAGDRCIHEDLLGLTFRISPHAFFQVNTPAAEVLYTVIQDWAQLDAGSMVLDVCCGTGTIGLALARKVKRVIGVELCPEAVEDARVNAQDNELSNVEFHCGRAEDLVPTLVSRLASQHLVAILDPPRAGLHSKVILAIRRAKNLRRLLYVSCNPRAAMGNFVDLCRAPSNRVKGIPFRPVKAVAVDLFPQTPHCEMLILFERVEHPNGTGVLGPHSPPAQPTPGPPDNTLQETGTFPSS
UniProt O43399, sequence (O43399 whole entry, looked up): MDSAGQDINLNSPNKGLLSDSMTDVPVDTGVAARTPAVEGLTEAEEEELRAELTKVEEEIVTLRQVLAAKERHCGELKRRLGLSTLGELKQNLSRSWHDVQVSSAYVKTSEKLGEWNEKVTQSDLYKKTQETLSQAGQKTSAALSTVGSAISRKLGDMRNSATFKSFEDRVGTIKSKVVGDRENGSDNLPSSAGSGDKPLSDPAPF
UniProt Q8WVT3, sequence (Q8WVT3 whole entry, looked up): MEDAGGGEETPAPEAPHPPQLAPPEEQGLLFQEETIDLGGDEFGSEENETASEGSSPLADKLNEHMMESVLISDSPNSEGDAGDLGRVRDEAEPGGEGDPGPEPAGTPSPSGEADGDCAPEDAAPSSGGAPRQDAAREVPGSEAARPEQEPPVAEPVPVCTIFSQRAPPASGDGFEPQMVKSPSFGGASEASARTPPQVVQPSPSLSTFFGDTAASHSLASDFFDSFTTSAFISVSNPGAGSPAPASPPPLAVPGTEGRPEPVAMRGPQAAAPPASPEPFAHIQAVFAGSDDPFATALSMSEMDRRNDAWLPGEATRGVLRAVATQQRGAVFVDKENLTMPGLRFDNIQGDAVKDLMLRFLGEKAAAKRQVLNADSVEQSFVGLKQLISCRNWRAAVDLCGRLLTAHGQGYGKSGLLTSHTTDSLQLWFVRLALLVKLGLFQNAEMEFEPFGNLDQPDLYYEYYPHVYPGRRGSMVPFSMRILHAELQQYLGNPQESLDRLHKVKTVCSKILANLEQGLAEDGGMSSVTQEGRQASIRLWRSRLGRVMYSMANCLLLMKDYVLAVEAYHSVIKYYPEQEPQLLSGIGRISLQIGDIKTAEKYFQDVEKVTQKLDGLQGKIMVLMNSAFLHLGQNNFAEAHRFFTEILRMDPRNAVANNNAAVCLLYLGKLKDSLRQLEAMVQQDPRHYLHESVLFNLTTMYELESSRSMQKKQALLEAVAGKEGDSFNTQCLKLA
UniProt Q5BJF2, sequence (Q5BJF2 whole entry, looked up): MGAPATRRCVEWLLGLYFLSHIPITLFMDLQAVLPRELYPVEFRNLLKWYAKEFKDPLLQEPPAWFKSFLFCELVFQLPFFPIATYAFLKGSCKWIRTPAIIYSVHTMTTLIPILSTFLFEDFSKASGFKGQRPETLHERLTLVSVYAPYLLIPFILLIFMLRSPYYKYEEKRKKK
UniProt Q15813, sequence (Q15813 whole entry, looked up): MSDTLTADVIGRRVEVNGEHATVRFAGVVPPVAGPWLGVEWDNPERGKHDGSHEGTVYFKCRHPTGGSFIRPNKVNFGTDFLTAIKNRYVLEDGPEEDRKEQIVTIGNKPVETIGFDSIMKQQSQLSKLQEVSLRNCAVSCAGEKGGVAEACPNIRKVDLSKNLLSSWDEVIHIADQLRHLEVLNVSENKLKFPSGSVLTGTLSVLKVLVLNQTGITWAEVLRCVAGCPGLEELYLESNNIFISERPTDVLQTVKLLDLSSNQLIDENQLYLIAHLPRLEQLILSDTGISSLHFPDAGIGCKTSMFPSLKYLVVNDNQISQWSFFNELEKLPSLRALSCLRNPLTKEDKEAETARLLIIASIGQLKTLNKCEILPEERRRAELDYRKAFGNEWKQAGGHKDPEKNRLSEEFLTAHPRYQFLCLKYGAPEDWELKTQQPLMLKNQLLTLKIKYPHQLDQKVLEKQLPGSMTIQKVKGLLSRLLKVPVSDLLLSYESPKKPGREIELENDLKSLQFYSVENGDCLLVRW
UniProt Q14139, sequence (Q14139 whole entry, looked up): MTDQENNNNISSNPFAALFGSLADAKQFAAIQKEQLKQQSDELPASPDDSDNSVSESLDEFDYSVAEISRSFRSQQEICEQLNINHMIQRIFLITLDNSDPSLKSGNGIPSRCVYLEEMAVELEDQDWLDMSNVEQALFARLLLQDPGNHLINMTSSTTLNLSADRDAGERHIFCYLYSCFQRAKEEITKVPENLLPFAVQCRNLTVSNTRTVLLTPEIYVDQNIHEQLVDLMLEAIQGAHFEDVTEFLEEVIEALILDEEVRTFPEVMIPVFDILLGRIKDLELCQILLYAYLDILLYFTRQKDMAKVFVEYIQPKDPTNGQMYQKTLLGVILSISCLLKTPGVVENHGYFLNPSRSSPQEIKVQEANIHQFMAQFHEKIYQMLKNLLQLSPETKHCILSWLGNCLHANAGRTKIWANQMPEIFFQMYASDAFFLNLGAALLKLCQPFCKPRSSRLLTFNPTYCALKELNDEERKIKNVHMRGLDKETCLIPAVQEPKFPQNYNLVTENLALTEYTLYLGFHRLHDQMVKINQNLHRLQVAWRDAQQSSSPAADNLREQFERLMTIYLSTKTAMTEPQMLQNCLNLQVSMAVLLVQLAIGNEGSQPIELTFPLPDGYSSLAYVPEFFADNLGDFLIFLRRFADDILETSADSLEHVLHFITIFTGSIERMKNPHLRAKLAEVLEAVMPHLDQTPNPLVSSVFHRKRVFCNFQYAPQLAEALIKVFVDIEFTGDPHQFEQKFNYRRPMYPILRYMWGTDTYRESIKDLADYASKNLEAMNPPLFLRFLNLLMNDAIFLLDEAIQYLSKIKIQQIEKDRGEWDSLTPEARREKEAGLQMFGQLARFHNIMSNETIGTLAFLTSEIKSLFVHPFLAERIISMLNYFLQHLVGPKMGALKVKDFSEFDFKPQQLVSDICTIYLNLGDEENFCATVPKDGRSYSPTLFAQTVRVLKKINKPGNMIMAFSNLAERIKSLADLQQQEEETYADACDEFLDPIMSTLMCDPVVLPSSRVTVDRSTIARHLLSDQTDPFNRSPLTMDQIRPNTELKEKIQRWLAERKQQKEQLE
UniProt Q9NUQ7, sequence (Q9NUQ7 whole entry, looked up): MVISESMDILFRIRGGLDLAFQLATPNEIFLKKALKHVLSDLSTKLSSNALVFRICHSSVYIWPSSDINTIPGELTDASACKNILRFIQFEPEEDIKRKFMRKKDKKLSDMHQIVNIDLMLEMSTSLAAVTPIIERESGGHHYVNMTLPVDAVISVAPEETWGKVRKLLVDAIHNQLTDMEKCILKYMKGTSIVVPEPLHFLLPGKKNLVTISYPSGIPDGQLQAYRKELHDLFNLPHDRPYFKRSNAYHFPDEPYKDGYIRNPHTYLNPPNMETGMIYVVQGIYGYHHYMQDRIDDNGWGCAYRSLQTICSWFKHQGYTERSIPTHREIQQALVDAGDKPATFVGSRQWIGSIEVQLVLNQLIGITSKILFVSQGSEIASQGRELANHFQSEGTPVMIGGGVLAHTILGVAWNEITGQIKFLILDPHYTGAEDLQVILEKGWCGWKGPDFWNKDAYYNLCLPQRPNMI
UniProt P11441, sequence (P11441 whole entry, looked up): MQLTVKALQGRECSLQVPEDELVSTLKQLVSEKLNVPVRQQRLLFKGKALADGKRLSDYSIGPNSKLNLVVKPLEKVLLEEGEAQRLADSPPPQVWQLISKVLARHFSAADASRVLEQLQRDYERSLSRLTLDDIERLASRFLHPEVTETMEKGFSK

Target	log2 fold change [1]	log2 fold change [2]	log2 fold change [3]	log2 fold change [4]	log2 fold change [5]	log2 fold change [6]	log2 fold change [7]	log2 fold change [8]	log2 fold change [9]	log2 fold change [10]	log2 fold change [11]	log2 fold change [12]	log2 fold change [13]	log2 fold change [14]	log2 fold change [15]	log2 fold change [16]	log2 fold change [17]	log2 fold change [18]	log2 fold change [19]	log2 fold change [20]
TRAPPC12 (UniProt Q8WVT3)	-0.009	-0.079	0.063	0.002	-0.039	0.065	0.057	0.034	0.01	0.022	0.02	-0.017	-0.033	-0.017	0.012	-0.042	-0.029	-0.036	-0.039	0.048
TRIM33 (UniProt H0Y612)	-0.081	-0.034	0.119	-0.007	0.075	0.014	0.122	-0.006	0.09	-0.102	-0.078	0.044	0.004	-0.093	0.012	0.019	0.07	0.001	-0.077	0.039
UBE4A isoform 2 (UniProt Q14139)	0	-0.087	0.029	0.011	-0.073	0.018	-0.102	0.018	0.013	-0.041	-0.019	-0.007	-0.059	-0.009	0.016	-0.15	0	0.004	-0.054	0.043
TTC27 (UniProt Q6P3X3)	0.012	-0.148	-0.049	0.023	-0.007	0.028	0.057	0.027	0.012	0.02	-0.01	0.005	-0.041	-0.033	0.04	-0.129	0.004	0.048	-0.066	0.04
TBCE (UniProt Q15813)	-0.008	-0.162	-0.026	0.031	-0.028	-0.008	0.265 (active)	-0.008	-0.006	-0.006	-0.019	-0.039	-0.042	-0.002	0.025	-0.034	-0.004	0.001	0.033	0.039
TBC1D23 (UniProt Q9NUY8)	0	-0.076	0.025	-0.006	0.05	-0.009	-0.019	-0.014	0.002	-0.006	-0.007	-0.016	-0.031	-0.033	-0.012	0.03	0.034	0.017	-0.027	0.048
TPD52L2 isoform 7 (UniProt O43399)	-0.043	0.062	-0.005	0.023	0.086	-0.026	0.008	-0.01	0.037	0.02	0.039	0.003	0.095	-0.124	-0.022	0.222 (active)	0.043	0.03	0.139	0.057
TRMT2A (UniProt Q8IZ69)	-0.014	-0.144	0.019	0.041	-0.018	0.019	0.098	0.043	0.007	0.007	-0.01	-0.057	-0.017	-0.002	-0.036	-0.03	0.001	-0.002	-0.016	0.009
TMEM97 (UniProt Q5BJF2)	-0.081	0.114	-0.016	-0.021	0.091	-0.008	-0.042	-0.026	0.014	-0.017	-0.052	-0.004	0.113	-0.277 (active)	0.014	0.17	-0.013	-0.127	-0.015	0.12
UFSP2 (UniProt Q9NUQ7)	0.034	0.024	-0.045	0.022	-0.036	0.031	0.055	0.019	0.035	-0.031	-0.02	-0.008	-0.022	-0.012	0.009	-0.004	0.017	0.002	-0.028	0.017
TRAF2 isoform 2 (UniProt Q12933)	-0.006	-0.006	0.025	-0.013	0.01	0.004	-0.198	0.003	-0.007	-0.04	-0.032	0.004	-0.032	-0.047	0.006	-0.045	0.007	0.005	-0.011	0.053
TIMM44 (UniProt O43615)	0.001	0.083	0.039	0.018	-0.017	0.056	0.08	0.082	-0.04	0.017	0.04	0.022	0.055	0.009	-0.003	0.136	0.019	0.058	-0.067	0.065
TUBA1C (UniProt Q9BQE3)	0	-0.001	0.011	0.009	0.06	-0.002	0.023	-0.012	0.001	-0.042	0.004	-0.057	-0.045	-0.013	-0.019	0.062	-0.008	-0.026	0.005	0.021
TSPAN13 (UniProt O95857)	-0.26	0.046	-0.042	0.017	0.299	-0.007	0.049	0.003	0.043	-0.003	0.017	0.015	0.011	-0.387 (active)	-0.241	0.32	-0.207	0.119	0.038	0.055
TPM1 (UniProt H7BYY1)	0.027	0.092	0.007	0	0.022	0.056	-0.023	-0.048	-0.04	0.076	0.028	0.042	0.096	0.063	-0.004	-0.118	0.012	-0.025	0.026	-0.158
UBL4A (UniProt P11441)	0.016	-0.039	-0.015	0.006	-0.008	0.046	-0.043	0.018	-0.059	-0.033	-0.003	-0.057	0.112	0.253 (active)	0.007	-0.157	0.076	-0.029	-0.044	-0.06
